Measured values reported in PubChem BioAssay (NCI).
The panel holds about 79,000 compounds, 15% with a hit somewhere; the sample as a whole holds those more often. Active and inactive are the calls of the source. No stated cut-off is given here; in the data, active means growth inhibition above about 70%; inactive means the rest.

Key:
[1] = NCI Yeast Anticancer Drug Screen. Data for the wt1 strain (AID 149);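 further: 0% = growth of vehicle-treated wt1 cultures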; details: S. cerevisiae wt1 strain (SPY 50644) growth inhibition, hits give high values
Method in brief: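 Vehicle-normalised growth inhibition; strain wt1; compound exposure.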

[2] = NCI Yeast Anticancer Drug Screen. Data for the rad50EPP+ strain (AID 151);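 further: 0% = growth of vehicle-treated control cultures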; details: S. cerevisiae rad50 mutant strain, hits give high values
Method in brief: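 Vehicle-normalised growth inhibition; rad50EPP+ yeast strain, altered in DNA damage repair, compound-treated.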

[3] = NCI Yeast Anticancer Drug Screen. Data for the mgt1 strain (AID 153); details: S. cerevisiae mgt1 mutant growth inhibition, hits give high values
Method in brief: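 Vehicle-normalized growth inhibition is determined in mgt1 yeast, a strain selected for a defined alteration in DNA repair or cell cycle control.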

[4] = NCI Yeast Anticancer Drug Screen. Data for the rad50 strain (AID 155);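 further: 0% = growth of vehicle-only cultures of the same strain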; details: S. cerevisiae rad50 strain growth inhibition, hits give high values
Method in brief: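 A DNA repair-deficient yeast mutant serves as the test organism; compound-induced growth inhibition is calculated against vehicle-treated cells.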

[5] = NCI Yeast Anticancer Drug Screen. Data for the mec2-1 strain (AID 157); details: S. cerevisiae mec2-1 strain, hits give high values
Method in brief: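 Mutant yeast (mec2-1) grown with compound; growth inhibition relative to vehicle control reported.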

[6] = NCI Yeast Anticancer Drug Screen. Data for the sgs1 mgt1 strain (AID 161);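 further: 0% = growth of cultures given vehicle only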; details: S. cerevisiae sgs1 mgt1 strain, hits give high values
Method in brief: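 This yeast growth screen uses a strain with defined DNA-repair lesions; compound-treated growth is compared with vehicle-treated growth.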

[7] = NCI Yeast Anticancer Drug Screen. Data for the CLN2oe strain (AID 163);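 further: 0% = growth of vehicle-only control cultures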; details: S. cerevisiae CLN2oe strain, hits give high values
Method in brief: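 Compounds are applied to yeast harbouring a defined cell-cycle control change; reduced growth compared with vehicle-treated controls gives the value.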

[8] = NCI Yeast Anticancer Drug Screen. Data for the cln2 rad14 strain (AID 165);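 further: 0% = growth equal to vehicle treated cultures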; details: S. cerevisiae cln2 rad14 strain, hits give high values
Method in brief: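 Readout is yeast growth inhibition versus vehicle-treated controls, using a strain with cln2 and rad14 alterations exposed to compound.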

[9] = NCI Yeast Anticancer Drug Screen. Data for the bub3 strain (AID 167); details: S. cerevisiae bub3 mutant strain, hits give high values
Method in brief: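 Inhibition values come from growth of compound-treated mutant yeast normalised to vehicle-treated controls.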

[10] = NCI Yeast Anticancer Drug Screen. Data for the wt2 strain (AID 169);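 further: 0% = growth of vehicle-treated yeast cultures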; details: S. cerevisiae wt2 strain growth inhibition, hits give high values
Method in brief: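 Against vehicle-treated controls, the growth of yeast exposed to each compound was compared, and the inhibition was recorded.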

[11] = NCI Yeast Anticancer Drug Screen. Data for the mlh1 strain (AID 171);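 further: 0% = growth of vehicle-treated control cultures of the same strain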; details: S. cerevisiae mlh1 strain growth inhibition, hits give high values
Method in brief: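 Measured: yeast growth. Reference: vehicle-treated controls. Organism: strain with a defined alteration affecting DNA damage repair or cell cycle control, treated with compound.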

[12] = NCI Yeast Anticancer Drug Screen. Data for the sgs1 strain (AID 173);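 further: 0% = growth of vehicle-only control cultures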; details: S. cerevisiae sgs1 mutant, hits give high values
Method in brief: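 Each compound was added to cultures of the altered yeast strain. Growth was recorded, and inhibition was derived by comparison with vehicle controls.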

[13] = NCI Yeast Anticancer Drug Screen. Data for the mlh1 rad18 strain (AID 175); details: S. cerevisiae mlh1 rad18 strain growth inhibition, hits give high values
Method in brief: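 Genetically defined yeast (DNA repair-deficient) exposed to compounds; growth inhibition determined relative to vehicle.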

[14] = NCI Yeast Anticancer Drug Screen. Data for the rad18 strain (AID 177); details: S. cerevisiae rad18 mutant growth inhibition, hits give high values
Method in brief: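 Vehicle-treated cultures served as the baseline for scoring compound-induced growth inhibition in DNA-repair-mutant yeast.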

[15] = at 5.0 µM (retest, dose inferred, filed as 0.5)
[16] = at 50.0 µM (retest, dose inferred, filed as 5.0)

Measured: growth inhibition

O=S(=O)(Oc1c(Cl)cc(Cl)cc1Cl)c1ccccc1
inactive: [1]; at 1.2 µM -4% | [1]; at 3.7 µM -7% | [1]; at 11.0 µM -9% | [1]; at 33.0 µM -11% | [1]; at 100.0 µM -5% | [2]; at 1.2 µM 8% | [2]; at 3.7 µM 23% | [2]; at 11.0 µM 37% | [3]; at 1.2 µM -3% | [3]; at 3.7 µM -5% | [3]; at 11.0 µM -2% | [3]; at 33.0 µM 9% | [3]; at 100.0 µM 30% | [4]; at 1.2 µM 0% | [4]; at 3.7 µM 3% | [4]; [15] 8% | [4]; at 11.0 µM 10% | [4]; at 33.0 µM 14% | [4]; [16] 12% | [4]; at 50.0 µM 10.2% | [4]; at 100.0 µM 14% | [5]; at 1.2 µM -4% | [5]; at 3.7 µM -1% | [5]; [15] -9% | [5]; at 11.0 µM 1% | [5]; at 33.0 µM 4% | [5]; [16] 20% | [5]; at 50.0 µM 40.5% | [5]; at 100.0 µM 13% | [6]; [15] 2% | [6]; [16] 47% | [6]; at 50.0 µM 66.3% | [7]; at 1.2 µM -1% | [7]; at 3.7 µM -4% | [7]; at 11.0 µM -14% | [7]; at 33.0 µM -14% | [7]; at 100.0 µM -8% | [8]; [15] -18% | [8]; [16] 20% | [8]; at 50.0 µM -33.5% | [9]; at 1.2 µM -1% | [9]; at 3.7 µM -4% | [9]; [15] 0% | [9]; at 11.0 µM -2% | [9]; at 33.0 µM 0% | [9]; [16] -8% | [9]; at 50.0 µM 55.4% | [9]; at 100.0 µM 14% | [10]; at 1.2 µM -1% | [10]; at 3.7 µM -4% | [10]; at 11.0 µM -7% | [10]; at 33.0 µM -2% | [10]; at 100.0 µM 10% | [11]; at 1.2 µM -1% | [11]; at 3.7 µM -2% | [11]; at 11.0 µM -10% | [11]; at 33.0 µM 13% | [11]; at 100.0 µM 28% | [12]; at 1.2 µM -3% | [12]; at 3.7 µM -1% | [12]; at 11.0 µM 11% | [12]; at 33.0 µM 22% | [12]; at 100.0 µM 11% | [13]; [15] -7% | [13]; [16] 56% | [13]; at 50.0 µM 63.6% | [14]; at 1.2 µM -3% | [14]; at 3.7 µM 4% | [14]; at 11.0 µM 12% | [14]; at 33.0 µM 19% | [14]; at 100.0 µM 30%
active: [2]; at 33.0 µM 71% | [2]; at 100.0 µM 89%
